eIF4E-4G inh: inhibitors of eIF4E and eIF4G interaction in translation initiation. 220,000 tested, 0.37% active. TR-FRET eIF4E-eIF4GI(517-606) binding, 2 h. P63073+Q04637. inhibition, % at 21.7 µM;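 active = inhibition above about 30%, limit read from the data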;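 note: 0% = full FRET control wells and 100% = background wells lacking eIF4GI fragment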
eIF4H inh: inhibitors of RNA binding by human eIF4H | AID 2012 | eIF4H fluorescence polarization binding assay | Q15056 | 290,000 tested, 0.94% active | inhibition, % at 35 µM;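 note: calls also rest on retests at 20 µM and on dose response follow-up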
MLLE-PAM2 inh: blocks PAM2 peptide binding to the PABP1 MLLE domain | AID 588489 | GST-MLLE / FITC-PAM2 fluorescence polarization | inhibition, % at 20 µM | 360,000 tested, 0.36% active; in the data active = inhibition above about 35%, passing the limit was not always enough;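 note: plate controls were DMSO wells with GST-MLLE for no effect and wells lacking GST-MLLE protein for full effect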
PABP FP inh: PABP-poly(A) binding inhibition | P11940 | PABP-poly(A) RNA binding, fluorescence polarization | calls only at 35 µM | AID 2014 | 290,000 tested, 1% active;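 note: calls also rest on retests at 20 µM and on dose response follow-up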
Active calls of the source: *; i = inactive; ? = inconclusive; . = not tested or not shown; + = active, no number. Rows were chosen to be rich in hits. Some 1.5% of all compounds tested hit in one or more screens of this group. Unless noted, the rule behind the calls is not given here.

SMILES | eIF4E-4G inh | eIF4H inh | MLLE-PAM2 inh | PABP FP inh
Oc1c(Br)cc(Br)c(/C=N/n2c(-c3ccccc3)n[nH]c2=S)c1Br | . | 43.9* | 14.4 | +
O=C(CNC(=O)OCc1ccccc1)NCC(=O)NC(Cc1c[nH]c2ccccc12)C(=O)O (configuration not stated) | . | . | -4.0 | .
O=C(NC(=S)Nc1ccc2oc(=O)ccc2c1)c1ccco1 | -8.2 | -10.3 | 43.0* | i
CC1(C)c2cc(Cl)ccc2-n2c1cc(O)c(-c1ccccc1)c2=O | 70.5* | -5.2 | -9.8 | i
Cc1ccc(CNC(=O)c2cc3c(=O)n4ccccc4nc3n(Cc3ccco3)c2=N)cc1 | . | 56.4* | -7.5 | +
COc1cccc(OC)c1C(=O)NC(=S)Nc1ccc2oc(=O)ccc2c1 | -4.0 | -10.2 | 11.8 | i
CN(C)c1ccc(CNC(=O)C2Cc3c(-c4cccc(C(N)=O)c4)ccnc3O2)cc1 (configuration not stated) | . | . | 4.1 | .
CCOC(=O)c1[nH]cnc1N=Nc1c(O)ccc2ccccc12 | 7.9 | ? | 51.5* | i
